This is an account of results in paper PMC7862700, “An all-to-all approach to the identification of sequence-specific readers for epigenetic DNA modifications on cytosine”.

Common to all, as to test: DAPPL (digital affinity profiling via proximity ligation, sequencing); 10 mM Tris-HCl pH 7.5, 50 mM NaCl, 1 mM DTT, 4% glycerol, room temperature, 30 min; GST-TFs on glutathione beads, 16-mer random dsDNA library, 0.1% formaldehyde crosslink after washing; high values mean tight binding
The target of one experiment is T1, FLI1 (Homo sapiens, UniProt Q01543 1-452).
T1 sequence: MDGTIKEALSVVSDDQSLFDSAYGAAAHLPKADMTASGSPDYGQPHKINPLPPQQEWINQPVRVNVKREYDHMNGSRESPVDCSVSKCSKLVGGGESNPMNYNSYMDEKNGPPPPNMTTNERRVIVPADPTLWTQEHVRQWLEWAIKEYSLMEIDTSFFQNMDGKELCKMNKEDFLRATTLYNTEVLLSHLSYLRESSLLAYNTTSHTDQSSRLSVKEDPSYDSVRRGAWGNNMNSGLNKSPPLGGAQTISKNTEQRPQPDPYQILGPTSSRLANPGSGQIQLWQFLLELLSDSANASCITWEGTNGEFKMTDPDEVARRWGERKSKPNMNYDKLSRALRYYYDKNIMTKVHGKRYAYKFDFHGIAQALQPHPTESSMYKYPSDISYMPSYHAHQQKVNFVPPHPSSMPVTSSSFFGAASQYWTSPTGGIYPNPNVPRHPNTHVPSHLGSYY
The conditions noted are these: protein: recombinant; tags: N-terminal GST; dsDNA, one strand shown. The gist of the method:
(§1)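 Yeast served to express human transcription factors as GST fusions, which were then captured on glutathione beads and labelled with DNA barcodes. Pooled with a tag-only sample, they were incubated with 200 nmole of a 16-mer random double-stranded DNA library for 30 min at room temperature in Tris/NaCl/DTT/glycerol buffer, washed, crosslinked with 0.1% formaldehyde, ligated by proximity, amplified by PCR and sequenced. Dividing each hexamer's read frequency for a factor by its frequency for the tag-only sample gives the binding signal.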

The target of the next experiment is T2, ELK1 (Homo sapiens, UniProt P19419 1-428).
T2 sequence: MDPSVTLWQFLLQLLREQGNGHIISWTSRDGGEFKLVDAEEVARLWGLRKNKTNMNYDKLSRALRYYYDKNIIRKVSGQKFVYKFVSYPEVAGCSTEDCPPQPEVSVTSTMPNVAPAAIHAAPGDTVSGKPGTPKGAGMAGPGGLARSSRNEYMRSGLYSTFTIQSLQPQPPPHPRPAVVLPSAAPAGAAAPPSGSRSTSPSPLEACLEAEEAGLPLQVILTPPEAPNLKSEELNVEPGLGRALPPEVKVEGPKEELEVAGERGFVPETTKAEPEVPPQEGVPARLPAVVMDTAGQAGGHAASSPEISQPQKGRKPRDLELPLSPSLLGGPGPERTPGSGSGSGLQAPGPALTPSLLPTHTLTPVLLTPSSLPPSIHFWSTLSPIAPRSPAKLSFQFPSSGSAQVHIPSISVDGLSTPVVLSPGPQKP
The conditions noted are these: protein: recombinant; tags: N-terminal GST; dsDNA, one strand shown. The gist of the method:
as §1

The target of a further experiment is T3, GABPA (Homo sapiens, UniProt Q06546 1-454).
T3 sequence: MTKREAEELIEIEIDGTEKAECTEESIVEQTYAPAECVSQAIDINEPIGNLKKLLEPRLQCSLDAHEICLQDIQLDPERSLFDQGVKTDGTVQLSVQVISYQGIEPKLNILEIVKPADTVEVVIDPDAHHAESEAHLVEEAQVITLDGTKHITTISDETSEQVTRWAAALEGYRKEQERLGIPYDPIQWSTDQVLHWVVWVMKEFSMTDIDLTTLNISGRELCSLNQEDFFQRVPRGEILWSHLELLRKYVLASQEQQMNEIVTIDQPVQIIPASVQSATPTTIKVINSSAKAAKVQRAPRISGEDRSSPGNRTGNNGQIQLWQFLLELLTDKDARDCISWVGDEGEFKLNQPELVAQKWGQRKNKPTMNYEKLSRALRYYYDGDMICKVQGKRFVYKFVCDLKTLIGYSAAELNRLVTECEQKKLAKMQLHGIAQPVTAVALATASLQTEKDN
The conditions noted are these: protein: recombinant; tags: N-terminal GST; dsDNA, one strand shown. A digest of the protocol: as §1

The target of another experiment is T4, ERG (Homo sapiens, UniProt P11308 1-479).
T4 sequence: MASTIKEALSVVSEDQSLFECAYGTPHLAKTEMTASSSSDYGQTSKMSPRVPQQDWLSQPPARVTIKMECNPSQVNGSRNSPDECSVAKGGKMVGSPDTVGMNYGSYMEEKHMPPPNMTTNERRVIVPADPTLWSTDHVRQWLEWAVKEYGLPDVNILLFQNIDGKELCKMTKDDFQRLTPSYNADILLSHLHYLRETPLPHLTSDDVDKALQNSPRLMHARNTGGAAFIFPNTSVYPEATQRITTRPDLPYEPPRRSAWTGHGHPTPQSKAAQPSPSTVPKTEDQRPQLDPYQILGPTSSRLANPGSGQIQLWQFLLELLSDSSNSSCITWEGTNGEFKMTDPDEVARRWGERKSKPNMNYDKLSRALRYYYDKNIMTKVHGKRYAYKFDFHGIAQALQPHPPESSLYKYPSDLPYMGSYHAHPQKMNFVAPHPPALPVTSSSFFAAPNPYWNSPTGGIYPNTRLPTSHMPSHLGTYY
The note with it: protein: recombinant; tags: N-terminal GST; dsDNA, one strand shown. A digest of the protocol: as §1

Another experiment concerns the target ELF1 (Homo sapiens, UniProt P32519 1-619). The note with it: protein: recombinant; tags: N-terminal GST; dsDNA, one strand shown. A digest of the protocol: as §1
The target in the next experiment is T5, EHF (Homo sapiens, UniProt Q9NZC4 1-300).
T5 sequence: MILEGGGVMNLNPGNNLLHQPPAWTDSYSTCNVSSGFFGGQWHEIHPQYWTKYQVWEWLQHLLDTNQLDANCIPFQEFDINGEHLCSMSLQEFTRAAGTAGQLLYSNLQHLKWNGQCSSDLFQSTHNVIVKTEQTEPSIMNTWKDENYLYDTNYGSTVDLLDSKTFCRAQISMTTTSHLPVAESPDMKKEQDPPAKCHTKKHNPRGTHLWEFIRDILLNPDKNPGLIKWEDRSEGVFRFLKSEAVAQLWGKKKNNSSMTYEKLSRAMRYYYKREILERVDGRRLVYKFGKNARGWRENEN
The note with it: protein: recombinant; tags: N-terminal GST; dsDNA, one strand shown. A digest of the protocol:
as §1

The next experiment deals with SPI1 (Homo sapiens, UniProt P17947 1-270). The note with it: protein: recombinant; tags: N-terminal GST; dsDNA, one strand shown. The gist of the method:
as §1

The next experiment deals with SPIB (Homo sapiens, UniProt Q01892 1-262). The note with it: protein: recombinant; tags: N-terminal GST; dsDNA, one strand shown. The gist of the method: as §1
Sequence of SPIB (Q01892 whole entry): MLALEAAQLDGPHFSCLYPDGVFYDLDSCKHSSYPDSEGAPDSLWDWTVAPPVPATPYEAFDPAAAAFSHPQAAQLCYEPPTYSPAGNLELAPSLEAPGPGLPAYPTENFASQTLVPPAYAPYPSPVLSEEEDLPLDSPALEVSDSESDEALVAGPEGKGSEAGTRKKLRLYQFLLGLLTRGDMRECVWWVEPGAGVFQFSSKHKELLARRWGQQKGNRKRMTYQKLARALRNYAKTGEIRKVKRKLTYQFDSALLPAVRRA
A further experiment has as its target T6, ELK3 (Homo sapiens, UniProt P41970 1-407).
T6 sequence: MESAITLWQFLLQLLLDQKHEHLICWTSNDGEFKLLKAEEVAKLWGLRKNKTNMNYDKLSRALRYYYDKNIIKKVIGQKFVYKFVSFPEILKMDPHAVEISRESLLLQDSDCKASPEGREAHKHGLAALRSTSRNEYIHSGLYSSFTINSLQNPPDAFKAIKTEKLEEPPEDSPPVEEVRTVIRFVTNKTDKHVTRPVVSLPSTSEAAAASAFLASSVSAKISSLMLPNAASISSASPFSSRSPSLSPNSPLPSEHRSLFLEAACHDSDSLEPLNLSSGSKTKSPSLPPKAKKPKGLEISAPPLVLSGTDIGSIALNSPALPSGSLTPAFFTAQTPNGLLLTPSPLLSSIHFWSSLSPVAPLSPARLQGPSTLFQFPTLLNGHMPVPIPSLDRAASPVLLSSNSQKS
The conditions noted are these: protein: recombinant; tags: N-terminal GST; dsDNA, one strand shown. A digest of the protocol:
as §1

The target in a further experiment is T7, FEV (Homo sapiens, UniProt Q99581 1-238).
T7 sequence: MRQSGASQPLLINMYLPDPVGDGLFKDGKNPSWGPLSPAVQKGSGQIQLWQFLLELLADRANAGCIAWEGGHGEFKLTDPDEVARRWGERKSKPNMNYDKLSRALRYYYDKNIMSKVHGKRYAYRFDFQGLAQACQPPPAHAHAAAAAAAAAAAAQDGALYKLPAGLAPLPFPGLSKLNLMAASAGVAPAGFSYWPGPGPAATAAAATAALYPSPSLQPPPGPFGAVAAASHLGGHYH
The note with it: protein: recombinant; tags: N-terminal GST; dsDNA, one strand shown. A digest of the protocol:
as §1

In a further experiment the target is ETV5 (Homo sapiens, UniProt P41161 1-510). The conditions noted are these: protein: recombinant; tags: N-terminal GST; dsDNA, one strand shown. A digest of the protocol:
as §1

The next experiment has as its target HSF1 (Homo sapiens, UniProt Q00613 1-529). The conditions noted are these: protein: recombinant; tags: N-terminal GST; chain copies: 3; dsDNA, one strand shown. The gist of the method:
as §1

The target in a further experiment is T8, SPIC (Homo sapiens, UniProt Q8N5J4 1-248).
T8 sequence: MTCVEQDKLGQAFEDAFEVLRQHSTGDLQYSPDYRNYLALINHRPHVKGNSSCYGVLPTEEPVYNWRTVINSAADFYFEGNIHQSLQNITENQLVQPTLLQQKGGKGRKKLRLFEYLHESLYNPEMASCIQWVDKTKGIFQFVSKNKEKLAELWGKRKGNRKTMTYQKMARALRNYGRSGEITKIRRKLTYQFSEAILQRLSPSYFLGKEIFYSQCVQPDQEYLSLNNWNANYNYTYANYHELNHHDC
The conditions noted are these: protein: recombinant; tags: N-terminal GST; dsDNA, one strand shown. The gist of the method:
as §1

The target of another experiment is ELF4 (Homo sapiens, UniProt Q99607 1-663). The conditions noted are these: protein: recombinant; tags: N-terminal GST; dsDNA, one strand shown. The gist of the method: as §1
Sequence of ELF4 (Q99607 whole entry): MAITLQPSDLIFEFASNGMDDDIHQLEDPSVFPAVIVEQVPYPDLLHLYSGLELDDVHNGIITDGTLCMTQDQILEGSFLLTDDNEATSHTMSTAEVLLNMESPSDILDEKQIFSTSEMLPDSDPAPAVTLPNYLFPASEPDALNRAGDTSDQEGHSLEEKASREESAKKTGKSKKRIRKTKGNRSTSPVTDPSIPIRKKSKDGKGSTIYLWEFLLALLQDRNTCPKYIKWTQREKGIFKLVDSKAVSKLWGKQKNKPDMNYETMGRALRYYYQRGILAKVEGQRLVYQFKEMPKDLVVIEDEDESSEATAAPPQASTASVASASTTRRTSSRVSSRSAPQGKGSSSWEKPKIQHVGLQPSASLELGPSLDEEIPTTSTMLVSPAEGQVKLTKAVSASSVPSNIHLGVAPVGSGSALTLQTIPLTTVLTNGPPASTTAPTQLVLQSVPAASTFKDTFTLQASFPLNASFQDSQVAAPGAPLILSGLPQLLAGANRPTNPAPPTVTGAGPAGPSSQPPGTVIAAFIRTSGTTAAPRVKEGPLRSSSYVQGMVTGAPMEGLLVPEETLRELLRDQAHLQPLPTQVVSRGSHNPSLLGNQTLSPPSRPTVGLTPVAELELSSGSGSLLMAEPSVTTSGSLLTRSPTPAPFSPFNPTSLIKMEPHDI
A further experiment addresses T9, ELK4 (Homo sapiens, UniProt P28324-2 1-405).
T9 sequence: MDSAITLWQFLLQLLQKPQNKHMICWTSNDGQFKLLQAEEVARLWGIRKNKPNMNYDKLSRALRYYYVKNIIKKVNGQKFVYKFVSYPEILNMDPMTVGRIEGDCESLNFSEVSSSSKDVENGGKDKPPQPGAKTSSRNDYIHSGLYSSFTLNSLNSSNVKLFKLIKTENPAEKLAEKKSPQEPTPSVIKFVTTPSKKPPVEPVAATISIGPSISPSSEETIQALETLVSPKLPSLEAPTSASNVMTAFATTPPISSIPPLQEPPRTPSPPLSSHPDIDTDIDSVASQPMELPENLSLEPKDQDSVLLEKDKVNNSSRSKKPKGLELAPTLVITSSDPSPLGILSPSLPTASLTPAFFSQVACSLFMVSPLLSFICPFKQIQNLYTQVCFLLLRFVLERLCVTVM
The note with it: protein: recombinant; tags: N-terminal GST; dsDNA, one strand shown. The gist of the method:
as §1

The next experiment has as its target T10, ELF3 (Homo sapiens, UniProt P78545 1-371).
T10 sequence: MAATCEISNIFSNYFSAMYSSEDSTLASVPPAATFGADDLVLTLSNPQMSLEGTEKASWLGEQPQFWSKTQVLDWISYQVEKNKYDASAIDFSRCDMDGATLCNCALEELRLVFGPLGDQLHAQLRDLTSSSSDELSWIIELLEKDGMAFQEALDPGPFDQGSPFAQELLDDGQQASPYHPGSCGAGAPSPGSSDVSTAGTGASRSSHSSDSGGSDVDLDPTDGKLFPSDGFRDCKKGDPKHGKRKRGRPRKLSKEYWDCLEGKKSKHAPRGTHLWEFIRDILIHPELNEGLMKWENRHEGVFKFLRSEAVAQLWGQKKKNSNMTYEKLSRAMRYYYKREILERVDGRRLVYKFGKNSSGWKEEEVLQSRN
The conditions noted are these: protein: recombinant; tags: N-terminal GST; dsDNA, one strand shown. A digest of the protocol: as §1

The next experiment has as its target CRX (Homo sapiens, UniProt O43186 1-299). The conditions noted are these: protein: recombinant; tags: N-terminal GST; dsDNA, one strand shown. A digest of the protocol: as §1
The target of the next experiment is ETV1 (Homo sapiens, UniProt P50549 1-477). The conditions noted are these: protein: recombinant; tags: N-terminal GST; dsDNA, one strand shown. The gist of the method:
as §1

Sequence of HSF1 (Q00613 whole entry): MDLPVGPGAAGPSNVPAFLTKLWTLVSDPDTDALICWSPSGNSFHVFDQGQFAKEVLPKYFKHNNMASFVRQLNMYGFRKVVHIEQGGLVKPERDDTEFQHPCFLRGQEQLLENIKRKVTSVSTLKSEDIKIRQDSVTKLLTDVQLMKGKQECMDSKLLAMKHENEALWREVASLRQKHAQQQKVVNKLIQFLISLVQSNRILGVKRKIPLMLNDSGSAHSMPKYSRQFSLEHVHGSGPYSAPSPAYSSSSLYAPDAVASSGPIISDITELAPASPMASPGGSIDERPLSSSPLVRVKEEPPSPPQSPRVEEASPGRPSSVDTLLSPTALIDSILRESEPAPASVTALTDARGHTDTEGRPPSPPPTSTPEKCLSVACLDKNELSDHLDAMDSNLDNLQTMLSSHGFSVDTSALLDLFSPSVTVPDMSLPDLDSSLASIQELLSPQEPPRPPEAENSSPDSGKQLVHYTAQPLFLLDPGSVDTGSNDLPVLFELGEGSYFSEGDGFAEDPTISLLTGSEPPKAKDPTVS
Sequence of ETV1 (P50549 whole entry): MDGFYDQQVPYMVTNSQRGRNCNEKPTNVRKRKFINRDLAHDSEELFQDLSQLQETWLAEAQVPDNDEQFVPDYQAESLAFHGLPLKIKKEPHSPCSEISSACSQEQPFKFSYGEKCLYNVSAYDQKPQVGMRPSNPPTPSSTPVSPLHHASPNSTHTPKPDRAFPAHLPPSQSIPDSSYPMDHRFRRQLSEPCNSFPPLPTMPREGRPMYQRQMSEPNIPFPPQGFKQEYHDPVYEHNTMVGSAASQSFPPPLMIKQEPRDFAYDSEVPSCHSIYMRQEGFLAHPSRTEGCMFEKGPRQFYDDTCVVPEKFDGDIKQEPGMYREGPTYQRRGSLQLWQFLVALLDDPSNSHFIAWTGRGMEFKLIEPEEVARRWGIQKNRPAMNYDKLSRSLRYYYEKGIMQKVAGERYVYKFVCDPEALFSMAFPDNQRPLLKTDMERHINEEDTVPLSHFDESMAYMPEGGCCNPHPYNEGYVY
Sequence of CRX (O43186 whole entry): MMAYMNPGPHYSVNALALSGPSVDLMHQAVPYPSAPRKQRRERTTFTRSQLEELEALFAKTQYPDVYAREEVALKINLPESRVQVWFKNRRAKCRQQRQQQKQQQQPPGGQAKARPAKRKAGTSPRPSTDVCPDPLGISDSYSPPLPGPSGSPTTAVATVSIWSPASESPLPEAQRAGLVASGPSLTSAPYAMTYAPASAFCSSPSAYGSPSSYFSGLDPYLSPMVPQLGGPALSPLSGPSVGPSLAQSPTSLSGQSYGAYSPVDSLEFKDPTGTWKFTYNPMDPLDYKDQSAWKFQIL
Sequence of ETV5 (P41161 whole entry): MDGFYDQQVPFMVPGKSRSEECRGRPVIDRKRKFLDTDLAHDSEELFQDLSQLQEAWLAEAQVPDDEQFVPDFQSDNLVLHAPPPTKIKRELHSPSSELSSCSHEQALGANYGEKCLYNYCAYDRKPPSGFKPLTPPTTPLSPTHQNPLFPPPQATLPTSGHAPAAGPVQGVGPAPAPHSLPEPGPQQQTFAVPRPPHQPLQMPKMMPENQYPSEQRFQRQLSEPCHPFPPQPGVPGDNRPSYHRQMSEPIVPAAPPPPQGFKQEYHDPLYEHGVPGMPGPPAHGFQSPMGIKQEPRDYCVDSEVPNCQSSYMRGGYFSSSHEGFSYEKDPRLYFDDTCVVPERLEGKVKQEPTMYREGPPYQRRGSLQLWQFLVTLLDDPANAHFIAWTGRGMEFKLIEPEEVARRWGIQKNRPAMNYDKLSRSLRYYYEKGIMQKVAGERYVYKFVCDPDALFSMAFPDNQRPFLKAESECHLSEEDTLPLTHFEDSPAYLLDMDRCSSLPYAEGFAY
Sequence of ELF1 (P32519 whole entry): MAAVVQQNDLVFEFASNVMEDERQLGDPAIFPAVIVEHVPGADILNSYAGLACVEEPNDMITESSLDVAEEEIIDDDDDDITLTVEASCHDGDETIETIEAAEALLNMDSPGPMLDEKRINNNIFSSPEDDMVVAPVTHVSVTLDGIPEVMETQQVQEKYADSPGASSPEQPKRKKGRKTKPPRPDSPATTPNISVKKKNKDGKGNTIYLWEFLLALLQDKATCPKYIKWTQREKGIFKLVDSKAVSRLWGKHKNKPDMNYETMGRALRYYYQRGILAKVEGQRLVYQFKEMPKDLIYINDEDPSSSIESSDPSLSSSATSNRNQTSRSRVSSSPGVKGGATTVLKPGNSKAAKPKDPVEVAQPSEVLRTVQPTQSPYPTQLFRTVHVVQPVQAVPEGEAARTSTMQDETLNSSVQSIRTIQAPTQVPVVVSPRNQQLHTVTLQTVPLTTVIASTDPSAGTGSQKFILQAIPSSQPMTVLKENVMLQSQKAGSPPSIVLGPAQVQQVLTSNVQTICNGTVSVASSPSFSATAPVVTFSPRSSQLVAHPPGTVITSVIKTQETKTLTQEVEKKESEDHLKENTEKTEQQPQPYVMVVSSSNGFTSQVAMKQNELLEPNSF

As for ATACGC, the binding signal with FLI1 is 1.09 fold enrichment (6-mer frequency, TF over GST control); in the experiment with ELK1, 1.14 fold enrichment (6-mer frequency, TF over GST control); with GABPA, 1.2 fold enrichment (6-mer frequency, TF over GST control); with ERG, 1.13 fold enrichment (6-mer frequency, TF over GST control); with ELF1 it was 1.17 fold enrichment (6-mer frequency, TF over GST control); in the experiment with EHF, 1.11 fold enrichment (6-mer frequency, TF over GST control). In addition, the binding signal with SPI1 was 1.08 fold enrichment (6-mer frequency, TF over GST control); in the experiment with SPIB it was 1.19 fold enrichment (6-mer frequency, TF over GST control); in the experiment with ELK3, 1.18 fold enrichment (6-mer frequency, TF over GST control); with FEV it was 1.05 fold enrichment (6-mer frequency, TF over GST control); with ETV5 it was 1.13 fold enrichment (6-mer frequency, TF over GST control); with HSF1, 1.04 fold enrichment (6-mer frequency, TF over GST control). Moreover, the binding signal is 1.08 fold enrichment (6-mer frequency, TF over GST control) with SPIC; 1.18 fold enrichment (6-mer frequency, TF over GST control) with ELF4; 1.08 fold enrichment (6-mer frequency, TF over GST control) with ELK4; 1.13 fold enrichment (6-mer frequency, TF over GST control) with ELF3; 1.12 fold enrichment (6-mer frequency, TF over GST control) with CRX; 1.18 fold enrichment (6-mer frequency, TF over GST control) with ETV1.
